Data as given in the supplement of paper PMC7366291.
Structures can show the parent of a compound that is named as a salt. ± gives the standard deviation of the averaged measurements.

These compounds were tested on Danio rerio Tg(wt1b:EGFP) embryo, pronephros (assay: fraction of imaged embryos annotated as normal kidney; higher = less nephrotoxic; extreme values may be limits of the assay). Settings: 25 µM; exposure: 24-48 hpf.
How it was run: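 The value given is the share of embryos in each treatment scored as having a normal kidney. To obtain it, dechorionated Tg(wt1b:EGFP) zebrafish embryos were treated from 24 to 48 hpf at 28.5°C with 25 μM compound in 0.5% DMSO, in 5 mM HEPES-buffered E3 with 0.003% PTU. Pronephroi were imaged by widefield fluorescence (470 nm, 10 z-slices), and every embryo was annotated by hand from maximum projections.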
In the case of `NC(=O)OCCCc1ccccc1` [Phenprobamate], the “fraction of imaged embryos annotated as normal kidney” value (“fraction of imaged embryos annotated” below) is reported as 0.75.
With `CCN(C(C)=O)c1cccc(-c2ccnc3c(C#N)cnn23)c1` [Zaleplon] the “fraction of imaged embryos annotated” value was 0.833.
In the case of `c1ccc2c(c1)OCC(C1=NCCN1)O2` (stereo not drawn) [Idazoxan hydrochloride], the “fraction of imaged embryos annotated” value is reported as 0.833.
`CC(=O)OCC1=C(C(=O)O)N2C(=O)[C@@H](N)[C@H]2SC1` [Cephalosporanic acid, 7-amino] was tested, and the “fraction of imaged embryos annotated” value was 1.
In the case of `CC(Cc1ccc(O)cc1)NCC(O)c1cc(O)cc(O)c1` (stereo not drawn) [Fenoterol hydrobromide], the “fraction of imaged embryos annotated” value is reported as 1.
In the case of `COc1ccc(CCN)cc1OC` [Homoveratrylamine], the “fraction of imaged embryos annotated” value is reported as 0.75.
In the case of `O=C(NCNC(=O)NC1C(=O)NC(=O)N1CO)NC1C(=O)NC(=O)N1CO` (stereo not drawn) [Imidurea], the “fraction of imaged embryos annotated” value is reported as 0.833.
For `CC[C@@H](C(N)=O)N1CCCC1=O` [Levetiracetam], the “fraction of imaged embryos annotated” value was 0.917.
For `NC(=O)C[S+]([O-])C(c1ccccc1)c1ccccc1` (stereo not drawn) [Modafinil], the “fraction of imaged embryos annotated” value was 0.5.
With `CCN(CC)C(C)C(=O)c1ccccc1` (stereo not drawn) [Amfepramone hydrochloride] the “fraction of imaged embryos annotated” value was 0.917.
`COc1ccc(CCN2CCC(Nc3nc4ccccc4n3Cc3ccc(F)cc3)CC2)cc1` [Astemizole] was tested, and the “fraction of imaged embryos annotated” value was 0.333.
In the case of `S=C(NC1CCCCC1)N1CCC(c2cnc[nH]2)CC1` [Thioperamide maleate], the “fraction of imaged embryos annotated” value is reported as 0.917.
With `c1ccc2nc(N3CCNCC3)ccc2c1` [Quipazine dimaleate salt] the “fraction of imaged embryos annotated” value was 0.75.
In the case of `C[C@@H]1O[C@@H](O[C@@H]2C=C3CC[C@@H]4[C@H](CC[C@]5(C)[C@@H](c6ccc(=O)oc6)CC[C@]45O)[C@@]3(C)CC2)[C@H](O)[C@H](O)[C@H]1O` [Proscillaridin A], the “fraction of imaged embryos annotated” value is reported as 0.
In the case of `COc1ccc(Cc2nccc3cc(OC)c(OC)cc23)cc1OC` [Papaverine hydrochloride], the “fraction of imaged embryos annotated” value is reported as 0.833.
In the case of `CC[N+]1(C)CCCC(OC(=O)C(O)(c2ccccc2)c2ccccc2)C1` (stereo not drawn) [Pipenzolate bromide], the “fraction of imaged embryos annotated” value is reported as 0.909.
`O=P1(N(CCCl)CCCl)NCCCO1` (stereo not drawn) [Cyclophosphamide] was tested, and the “fraction of imaged embryos annotated” value was 0.75.
For `CC(=O)NC1CCSC1=O` (racemic) [N-Acetyl-DL-homocysteine Thiolactone], the “fraction of imaged embryos annotated” value was 0.917.
In the case of `C=CC[C@]1(O)CC[C@H]2[C@@H]3CCC4=CC(=O)CCC4=C3C=C[C@@]21C` [Altrenogest], the “fraction of imaged embryos annotated” value is reported as 0.333.
For `O=c1[nH]c2ccccc2n1CCCN1CCC(n2c(=O)[nH]c3cc(Cl)ccc32)CC1` [Domperidone], the “fraction of imaged embryos annotated” value was 0.818.
`CCC(C)C1O[C@]2(C=C[C@@H]1C)C[C@@H]1CC(C/C=C(\C)[C@@H](OC3C[C@H](OC)[C@@H](OC4C[C@H](OC)[C@@H](O)[C@H](C)O4)[C@H](C)O3)[C@@H](C)/C=C/C=C3\COC4[C@H](O)C(C)=CC(C(=O)O1)[C@]34O)O2` (stereo partly drawn) [Avermectin B1a] was tested, and the “fraction of imaged embryos annotated” value was 0.583.
In the case of `CNC(=O)Oc1ccc2c(c1)[C@]1(C)CCN(C)[C@@H]1N2C` [Eserine hemisulfate salt], the “fraction of imaged embryos annotated” value is reported as 1.
In the case of `CNCC(O)c1ccc(O)cc1` (racemic) [(+,-)-Synephrine], the “fraction of imaged embryos annotated” value is reported as 0.833.

What follows are compounds tested on Danio rerio Tg(wt1b:EGFP) embryo, pronephros (assay: pronephric angle neck segment to proximal convoluted tubule (mean of left and right), fold change vs DMSO control; higher = larger pronephric angle). Settings: 25 µM; exposure: 24-48 hpf.
How it was run: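 Dechorionated Tg(wt1b:EGFP) zebrafish embryos were treated with 25 μM compound in 0.5% DMSO, in HEPES-buffered E3 with 0.003% PTU, from 24 to 48 hpf at 28.5°C. On maximum projections of dorsal pronephros images, 16 hand-placed reference points in Fiji gave distances and angles, and values more than 2 SD from the feature mean were left out. Results are fold changes over the mean of same-day DMSO-treated embryos.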
For `N[C@@H]1C[C@H]1c1ccccc1` [Tranylcypromine hydrochloride], the “pronephric angle neck segment” value was 1.01 ± 0.038.
With `CC(C)N(CCC(C(N)=O)(c1ccccc1)c1ccccn1)C(C)C` (stereo not drawn) [Disopyramide] the “pronephric angle neck segment” value was 1.05 ± 0.038.
For `CCNCC(O)c1cccc(O)c1` (stereo not drawn) [Etilefrine hydrochloride], the “pronephric angle neck segment” value was 0.951 ± 0.051.
With `CO[C@]12C[C@@H](COC(=O)c3cncc(Br)c3)CN(C)[C@@H]1Cc1cn(C)c3cccc2c13` [Nicergoline] the “pronephric angle neck segment” value was 0.966 ± 0.028.
For `C#C[C@]1(O)CC[C@H]2[C@@H]3CCC4=CC(=O)CC[C@]4(C)[C@H]3CC[C@@]21C` [Ethisterone], the “pronephric angle neck segment” value was 1.065 ± 0.002.
In the case of `NCCc1c[nH]c2ccc(O)cc12` [Serotonin hydrochloride], the “pronephric angle neck segment” value is reported as 1.064 ± 0.007.
`C[C@@H]1C[C@@H]([C@H](O)CC2CC(=O)NC(=O)C2)C(=O)[C@@H](C)C1` [Cycloheximide] was tested, and the “pronephric angle neck segment” value was 1.73 ± 0.19.
In the case of `CCC1=C[C@H]2CN3CCc4c([nH]c5ccccc45)[C@](C(=O)OC)(C2)[C@H]13` [Catharanthine], the “pronephric angle neck segment” value is reported as 1 ± 0.032.
`CC(=O)O[C@H]1C[C@@H]2CC[C@@H]3[C@H](CC[C@@]4(C)[C@H]3C[C@H]([N+]3(C)CCCCC3)[C@@H]4OC(C)=O)[C@@]2(C)C[C@@H]1[N+]1(C)CCCCC1` [Pancuronium bromide] was tested, and the “pronephric angle neck segment” value was 0.955 ± 0.047.
With `CC(C)[N+](C)(CCC(C(N)=O)(c1ccccc1)c1ccccc1)C(C)C` [Isopropamide iodide] the “pronephric angle neck segment” value was 0.983 ± 0.025.
In the case of `CN1C(=O)CCS(=O)(=O)C1c1ccc(Cl)cc1` (stereo not drawn) [Chlormezanone], the “pronephric angle neck segment” value is reported as 0.989 ± 0.059.
With `CC(CCc1ccccc1)NC(C)C(O)c1ccc(O)cc1` (stereo not drawn) [Nylidrin] the “pronephric angle neck segment” value was 1 ± 0.02.
In the case of `NC(=O)OCCCc1ccccc1` [Phenprobamate], the “pronephric angle neck segment” value is reported as 1.01 ± 0.05.
In the case of `CCN(C(C)=O)c1cccc(-c2ccnc3c(C#N)cnn23)c1` [Zaleplon], the “pronephric angle neck segment” value is reported as 1.03 ± 0.027.
In the case of `c1ccc2c(c1)OCC(C1=NCCN1)O2` (stereo not drawn) [Idazoxan hydrochloride], the “pronephric angle neck segment” value is reported as 1.02 ± 0.021.
For `CC(=O)OCC1=C(C(=O)O)N2C(=O)[C@@H](N)[C@H]2SC1` [Cephalosporanic acid, 7-amino], the “pronephric angle neck segment” value was 0.977 ± 0.06.
In the case of `CC(Cc1ccc(O)cc1)NCC(O)c1cc(O)cc(O)c1` (stereo not drawn) [Fenoterol hydrobromide], the “pronephric angle neck segment” value is reported as 0.916 ± 0.028.
In the case of `COc1ccc(CCN)cc1OC` [Homoveratrylamine], the “pronephric angle neck segment” value is reported as 0.972 ± 0.021.
With `O=C(NCNC(=O)NC1C(=O)NC(=O)N1CO)NC1C(=O)NC(=O)N1CO` (stereo not drawn) [Imidurea] the “pronephric angle neck segment” value was 1.058 ± 0.0052.
`CC[C@@H](C(N)=O)N1CCCC1=O` [Levetiracetam] was tested, and the “pronephric angle neck segment” value was 1.011 ± 0.0044.
With `NC(=O)C[S+]([O-])C(c1ccccc1)c1ccccc1` (stereo not drawn) [Modafinil] the “pronephric angle neck segment” value was 1 ± 0.041.
For `CCN(CC)C(C)C(=O)c1ccccc1` (stereo not drawn) [Amfepramone hydrochloride], the “pronephric angle neck segment” value was 1.01 ± 0.0072.
In the case of `COc1ccc(CCN2CCC(Nc3nc4ccccc4n3Cc3ccc(F)cc3)CC2)cc1` [Astemizole], the “pronephric angle neck segment” value is reported as 1.01 ± 0.022.
`S=C(NC1CCCCC1)N1CCC(c2cnc[nH]2)CC1` [Thioperamide maleate] was tested, and the “pronephric angle neck segment” value was 1.06 ± 0.013.
With `c1ccc2nc(N3CCNCC3)ccc2c1` [Quipazine dimaleate salt] the “pronephric angle neck segment” value was 1.022 ± 0.0046.
For `C[C@@H]1O[C@@H](O[C@@H]2C=C3CC[C@@H]4[C@H](CC[C@]5(C)[C@@H](c6ccc(=O)oc6)CC[C@]45O)[C@@]3(C)CC2)[C@H](O)[C@H](O)[C@H]1O` [Proscillaridin A], the “pronephric angle neck segment” value was 1.2604 ± 0.00066.
With `COc1ccc(Cc2nccc3cc(OC)c(OC)cc23)cc1OC` [Papaverine hydrochloride] the “pronephric angle neck segment” value was 0.968 ± 0.018.
In the case of `CC[N+]1(C)CCCC(OC(=O)C(O)(c2ccccc2)c2ccccc2)C1` (stereo not drawn) [Pipenzolate bromide], the “pronephric angle neck segment” value is reported as 0.981 ± 0.037.
For `O=P1(N(CCCl)CCCl)NCCCO1` (stereo not drawn) [Cyclophosphamide], the “pronephric angle neck segment” value was 1.09 ± 0.028.
In the case of `CC(=O)NC1CCSC1=O` (racemic) [N-Acetyl-DL-homocysteine Thiolactone], the “pronephric angle neck segment” value is reported as 1 ± 0.066.
`C=CC[C@]1(O)CC[C@H]2[C@@H]3CCC4=CC(=O)CCC4=C3C=C[C@@]21C` [Altrenogest] was tested, and the “pronephric angle neck segment” value was 0.981 ± 0.072.
`O=c1[nH]c2ccccc2n1CCCN1CCC(n2c(=O)[nH]c3cc(Cl)ccc32)CC1` [Domperidone] was tested, and the “pronephric angle neck segment” value was 0.963 ± 0.041.
`CCC(C)C1O[C@]2(C=C[C@@H]1C)C[C@@H]1CC(C/C=C(\C)[C@@H](OC3C[C@H](OC)[C@@H](OC4C[C@H](OC)[C@@H](O)[C@H](C)O4)[C@H](C)O3)[C@@H](C)/C=C/C=C3\COC4[C@H](O)C(C)=CC(C(=O)O1)[C@]34O)O2` (stereo partly drawn) [Avermectin B1a] was tested, and the “pronephric angle neck segment” value was 1.14 ± 0.069.
With `CNC(=O)Oc1ccc2c(c1)[C@]1(C)CCN(C)[C@@H]1N2C` [Eserine hemisulfate salt] the “pronephric angle neck segment” value was 0.981 ± 0.013.
For `CNCC(O)c1ccc(O)cc1` (racemic) [(+,-)-Synephrine], the “pronephric angle neck segment” value was 1.017 ± 0.0012.
